Among the test systems are TLK1; TLK2; TNIK; TNK1; TNK2; TNNI3K; TRKB; TRPM6.
Details in all cases: concentration: 1 μM, replicates: in singlicate; n = 1
In the next experiment the test system is T1, TRKA.
T1 construct: gene NTRK1

A further experiment has as its system T2, TRKC.
T2 construct: gene NTRK3
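Further: KINOMEscan kinase panel screen.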

Turning to `Fc1ccc(-c2nn3cccc(F)c3c2-c2ccncc2)cc1` [GW475620], the “%Inh” value in the experiment with TLK1 was found to be 0%; in the experiment with TLK2, 0%; in the experiment with TNIK, 32%; with TNK1, 0%; in the experiment with TNK2 it was 12%; in the experiment on TNNI3K it was 0%. Also, the “%Inh” value is given as 15% with TRKA, 0% in the experiment with TRKB, 2% in the experiment on TRKC and 0% with TRPM6.

For `COc1ccc(CSc2nnc(-c3ccc4nccn4c3)o2)cc1C(F)(F)F`, the “%Inh” value came to 6% with TLK1; 13% with TLK2; 0% with TNIK; 0% in the experiment with TNK1; 3% with TNK2; 0% in the experiment with TNNI3K. The “%Inh” value turned out to be 18% with TRKA, 0% with TRKB, 38% in the experiment on TRKC and 0% with TRPM6.

Take `COc1ccc(Nc2nccc(-c3ccc(NC(=O)c4cc5cc(F)ccc5[nH]4)cc3)n2)cc1` [GSK1229496]: the “%Inh” value with TLK1 is 23%; in the experiment on TLK2 it was 0%; in the experiment with TNIK, 0%; in the experiment on TNK1, 47%; with TNK2, 0%; in the experiment on TNNI3K, 0%. For the same compound, the “%Inh” value in the experiment on TRKA amounted to 9%; with TRKB, 13%; in the experiment on TRKC, 0%; with TRPM6 it was 0%.

On to `COC(=O)c1cccc(NC(=O)NC2CCN(c3ccnc(Nc4ccc(OC)cc4)n3)C2)c1` (stereo not drawn) [GSK1379746], for which the “%Inh” value with TLK1 is reported as 0%; in the experiment with TLK2, 0%; with TNIK, 0%; in the experiment on TNK1, 0%; in the experiment on TNK2 it was 12%; in the experiment with TNNI3K, 0%. Further, the “%Inh” value is on record as 34% in the experiment on TRKA, 71% in the experiment with TRKB, 86% in the experiment with TRKC and 11% in the experiment on TRPM6.

For the compound `Cc1ccccc1-c1cc(-c2c[nH]nc2-c2ccccn2)ccn1` [GW680061], the “%Inh” value is listed as 0% with TLK1; 0% in the experiment with TLK2; 8% in the experiment on TNIK; 0% in the experiment on TNK1; 16% in the experiment on TNK2; 0% in the experiment with TNNI3K. Besides, the “%Inh” value in the experiment on TRKA stood at 0%; with TRKB it was 0%; with TRKC, 16%; with TRPM6, 0%.

In the case of `Cc1c(Cn2c3ccccc3n3c(=O)cc(N4CCOCC4)nc23)cccc1C(F)(F)F` [GSK2306394], the “%Inh” value with TLK1 was determined as 5%; with TLK2 it was 0%; in the experiment with TNIK it was 0%; in the experiment with TNK1, 0%; in the experiment with TNK2, 3%; in the experiment with TNNI3K it was 0%. Further, the “%Inh” value with TRKA, in the experiment on TRKB, in the experiment on TRKC and with TRPM6 was 0% throughout.

With `O=c1cc(N2CCOCC2)nc2n(Cc3cccc(Cl)c3Cl)c3ccccc3n12` [GSK2299009], the “%Inh” value turned out to be 2% in the experiment with TLK1; 0% with TLK2; 1% with TNIK; 6% in the experiment with TNK1; 9% in the experiment with TNK2; 17% with TNNI3K. Further, the “%Inh” value in the experiment with TRKA was determined as 18%; with TRKB it was 0%; in the experiment with TRKC it was 0%; with TRPM6, 36%.

For the compound `COc1nccc(-c2c(-c3ccc(F)cc3)ncn2CCCN2CCOCC2)n1` [SB-282852], the “%Inh” value with TLK1 turned out to be 26%; in the experiment with TLK2, 0%; in the experiment on TNIK, 0%; in the experiment on TNK1 it was 0%; in the experiment with TNK2, 0%; with TNNI3K it was 0%. The “%Inh” value in the experiment with TRKA was 61%; in the experiment on TRKB, 56%; in the experiment with TRKC it was 13%; with TRPM6 it was 0%.

For the compound `COc1ccc(-c2coc3ccc(-c4nnc(C)o4)cc23)cc1`, the “%Inh” value in the experiment with TLK1 amounted to 12%; in the experiment with TLK2, 6%; in the experiment on TNIK, 0%; in the experiment on TNK1 it was 0%; in the experiment on TNK2 it was 0%; in the experiment on TNNI3K it was 0%. The “%Inh” value in the experiment with TRKA, in the experiment with TRKB, in the experiment on TRKC and in the experiment with TRPM6 was 0% throughout.

With `CC(=O)c1cccc(NC(=O)NC2CCN(c3ccnc(Nc4ccc(F)cc4)n3)C2)c1` (stereo not drawn) [GSK1379710], the “%Inh” value with TLK1 was 12%; in the experiment on TLK2, 25%; in the experiment with TNIK, 3%; in the experiment on TNK1 it was 0%; in the experiment on TNK2, 7%; in the experiment with TNNI3K, 5%. For the same compound, the “%Inh” value in the experiment with TRKA is reported as 56%; in the experiment with TRKB, 69%; in the experiment on TRKC, 81%; with TRPM6, 32%.

Turning to `COC(=O)C(NC(=O)NC1CCN(c2ccnc(Nc3ccc(F)cc3)n2)C1)c1ccccc1` (stereo not drawn) [GSK1379712], the “%Inh” value with TLK1 amounted to 14%; in the experiment with TLK2, 6%; with TNIK, 17%; in the experiment on TNK1, 0%; in the experiment with TNK2, 0%; in the experiment on TNNI3K, 24%. In addition, the “%Inh” value in the experiment on TRKA is listed as 51%; in the experiment with TRKB it was 6%; in the experiment with TRKC it was 29%; in the experiment on TRPM6, 44%.

Consider `NS(=O)(=O)c1cccc(N/C=C2\C(=O)Nc3ccc(S(=O)(=O)Cc4c(Cl)cccc4Cl)cc32)c1` [GSK398099], for which the “%Inh” value with TLK1 was 75%; in the experiment on TLK2 it was 0%; in the experiment with TNIK, 91.8%; in the experiment on TNK1 it was 0%; in the experiment with TNK2, 26%; in the experiment with TNNI3K, 4%. Further, the “%Inh” value is recorded as 49% with TRKA, 0% in the experiment with TRKB, 29% in the experiment on TRKC and 37% in the experiment on TRPM6.

Consider `Cc1ccc(-c2nc(Nc3ccncc3)c3ccccc3n2)s1` [GSK189015], for which the “%Inh” value in the experiment with TLK1 is listed as 0%; in the experiment on TLK2 it was 0%; in the experiment with TNIK, 8%; with TNK1 it was 29%; with TNK2 it was 19%; in the experiment with TNNI3K, 14%. The “%Inh” value in the experiment with TRKA is on record as 44%; in the experiment with TRKB it was 0%; in the experiment on TRKC, 0%; in the experiment with TRPM6 it was 15%.

With `O=C(Nc1n[nH]c2cc(-c3ccsc3)ccc12)C1CC1` [SB-732932], the “%Inh” value in the experiment on TLK1 was found to be 0%; in the experiment with TLK2, 0%; in the experiment on TNIK it was 61%; in the experiment on TNK1 it was 0%; in the experiment with TNK2, 8%; with TNNI3K, 0%. For the same compound, the “%Inh” value in the experiment with TRKA amounted to 87%; in the experiment with TRKB, 39%; in the experiment on TRKC, 38%; in the experiment on TRPM6, 0%.

On to `Cc1cccc2c(-c3ccncn3)c(-c3ccc(F)cc3)nn12` [GW515532], for which the “%Inh” value in the experiment with TLK1 turned out to be 6%; in the experiment with TLK2 it was 0%; in the experiment with TNIK, 8%; in the experiment with TNK1, 0%; with TNK2 it was 0%; in the experiment with TNNI3K it was 0%. The “%Inh” value with TRKA worked out at 2%; with TRKB it was 0%; in the experiment on TRKC it was 7%; with TRPM6, 0%.

Take `Cc1ccc(NC(=O)Nc2ccc(Cl)c(C(F)(F)F)c2)cc1-c1ccc(C(=O)Nc2ccncc2)cc1` [GSK1398470]: the “%Inh” value was 20% with TLK1; 8% with TLK2; 9% in the experiment with TNIK; 20% in the experiment on TNK1; 10% with TNK2; 64% with TNNI3K. Besides, the “%Inh” value with TRKA was found to be 11%; with TRKB it was 0%; with TRKC, 0%; with TRPM6, 6%.

Take `COc1cccc(C2=C(Nc3cc(Cl)c(O)c(Cl)c3)C(=O)NC2=O)c1` [SB-390767]: the “%Inh” value in the experiment with TLK1 is recorded as 0%; with TLK2, 0%; in the experiment on TNIK, 0%; in the experiment with TNK1, 23%; with TNK2, 26%; in the experiment on TNNI3K it was 13%. Besides, the “%Inh” value is listed as 0% with TRKA, 0% with TRKB, 0% in the experiment with TRKC and 15% in the experiment with TRPM6.

With `CSc1ccc(-c2nc3n(c2-c2ccncc2)CCC3)cc1` [SKF-105561], the “%Inh” value in the experiment on TLK1 was found to be 31%; with TLK2, 0%; in the experiment on TNIK, 7%; in the experiment with TNK1, 0%; in the experiment on TNK2, 0%; with TNNI3K, 49%. For the same compound, the “%Inh” value in the experiment with TRKA was 0%; in the experiment on TRKB it was 4%; in the experiment with TRKC it was 46%; in the experiment on TRPM6 it was 0%.

For `CCc1ccc(-c2ccc3c(c2)-c2n[nH]cc2S(=O)(=O)N3C)cc1`, the “%Inh” value amounted to 28% in the experiment on TLK1; 0% in the experiment on TLK2; 9% in the experiment with TNIK; 34% in the experiment on TNK1; 0% in the experiment with TNK2; 0% in the experiment with TNNI3K. The “%Inh” value in the experiment with TRKA, in the experiment with TRKB, in the experiment on TRKC and in the experiment on TRPM6 was 0% throughout.

As to `c1ccc(-c2ccnc3[nH]ccc23)cc1` [SB-693578], the “%Inh” value in the experiment on TLK1 is recorded as 7%; in the experiment on TLK2, 0%; with TNIK it was 8%; with TNK1, 0%; in the experiment with TNK2 it was 9%; in the experiment on TNNI3K, 11%. Also, the “%Inh” value in the experiment with TRKA was found to be 22%; in the experiment on TRKB, 67%; in the experiment with TRKC, 37%; with TRPM6, 0%.

Regarding `CS(=O)(=O)CCNCc1nc(-c2ccc3ncnc(Nc4ccc5c(cnn5Cc5ccccc5)c4)c3c2)cs1.Cl.Cl` [GW569716], the “%Inh” value in the experiment with TLK1 is recorded as 0%; in the experiment on TLK2, 0%; with TNIK, 0%; in the experiment on TNK1, 0%; in the experiment on TNK2, 18%; in the experiment on TNNI3K it was 0%. The “%Inh” value was determined as 0% with TRKA, 73% in the experiment with TRKB, 40% in the experiment on TRKC and 0% in the experiment with TRPM6.
